The source made the active and inactive calls. Rule for the calls: active = hit-call score of the fitted dose curve at least 0.9, where 1 is the maximum; inactive = score below 0.9.
The molecules below were run against CCAAT/enhancer-binding protein beta (Homo sapiens) (UniProt P17676) (assay: ATG_C_EBP_CIS: Attagene CIS-FACTORIAL HepG2 Assay for human CCAAT/Enhancer Binding Protein (C/EBP) beta (AID 2282927)). Conditions: HepG2 Attagene cis-factorial transcription factor reporter; actives raise or lower the signal.
CCAAT/enhancer-binding protein beta (Homo sapiens), sequence (P17676 whole entry, looked up): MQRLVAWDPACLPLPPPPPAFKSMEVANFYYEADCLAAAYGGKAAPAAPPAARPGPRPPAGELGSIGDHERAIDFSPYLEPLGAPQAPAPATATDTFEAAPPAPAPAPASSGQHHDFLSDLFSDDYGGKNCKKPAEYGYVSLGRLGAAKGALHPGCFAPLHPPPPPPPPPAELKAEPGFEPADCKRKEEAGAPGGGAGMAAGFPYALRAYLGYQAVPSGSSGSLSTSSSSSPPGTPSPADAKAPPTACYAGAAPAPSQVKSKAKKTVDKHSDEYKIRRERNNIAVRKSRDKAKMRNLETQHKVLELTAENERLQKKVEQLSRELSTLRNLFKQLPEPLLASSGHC
Description: ATG_CIS is a cell-based, multiplexed-readout assay that uses HepG2, a human liver cell line, with measurements taken at 24 hours after chemical dosing in a 24-well plate.ATG_C_EBP_CIS is one of 52 assay component(s) measured or calculated from the ATG_CIS assay. It is designed to make measurements of mRNA induction, a form of inducible reporter, as detected with fluorescence intensity signals by Reverse transcription polymerase chain reaction (RT-PCR) and Capillary electrophoresis technology.Data from the assay component ATG_C_EBP_CIS was analyzed into 1 assay endpoint. This assay endpoint, ATG_C_EBP_CIS, was analyzed with bidirectional fitting relative to DMSO as the negative control and baseline of activity. Using a type of inducible reporter, measures of mRNA for gain or loss-of-signal activity can be used to understand the reporter gene at the transcription factor-level as they relate to the gene CEBPB. Furthermore, this assay endpoint can be referred to as a primary readout, because this assay has produced multiple assay endpoints where this one serves a reporter gene function. To generalize the intended target to other relatable targets, this assay endpoint is annotated to the dna binding intended target family, where the subfamily is basic leucine zipper.
Human liver HepG2 cells are transiently transfected with multiple reporter transcription units (MRTUs) in 6-well plates using FuGene 6 reagent (Roche; 3 ml FuGene/1 mg DNA). The MRTU constructs are regulated by a cis-regulating element (promoter). […] A major difference between the CIS and TRANS system is that in CIS activities of endogenous TFs are measured, whereas the TRANS assay evaluates changes in activities of exogenous, chimeric NR-Gal4 proteins. […] At the end of 24 hour incubation, total RNA was isolated using TriZol reagent (Invitrogen). The isolated RNA is then reverse-transcribed using oligo(dT) primer and Mo-MLV reverse transcriptase (Invitrogen) with DNAse I (Ambion) treatment for 30 min. The one-tenth of the produced cDNA was amplified by PCR using Taq DNA polymerase (Invitrogen) and two reporter sequence-specific primers. The PCR products were fluorescently labeled by primer extension with 6-arboxyfluorescein (6-FAM) 5'-labeled reporter sequence-specific primer (2 min at 95 C, 20 s at 68 C and 10 min at 72 C) and these products were digested with 5U of HpaI (New England Biolabs) for 2h at 37 C. The fragments were purified using Qiaquick PCR columns (Qiagen), analyzed on an ABI 3130xL genetic analyzer (Applied Biosystems) with peak positions identified by using a set of X-rhodamine (ROX)-labeled MapMarker1000 molecular weight standards (BioVentures). The raw capillary electrophoresis data was processed using Attagraph software (Attagene).

SMILES | outcome | AC50
CC(Cc1ccc(OCC(=O)O)cc1)NCC(O)c1csc(C(F)(F)F)n1 (stereo not given) | inactive | 
ClC(Cl)c1ccccc1 | inactive | 
CNC(=O)Oc1ccc(N(C)C)c(C)c1 | inactive | 
FC(F)(F)c1ccc(Cl)cc1 | inactive | 
CCCN(CCC)c1c([N+](=O)[O-])cc(C(C)C)cc1[N+](=O)[O-] | inactive | 
O=P(OCC(Br)CBr)(OCC(Br)CBr)OCC(Br)CBr (stereo not given) | inactive | 
Cc1ccc([N+](=O)[O-])cc1C | inactive | 
O=P(Oc1ccccc1)(Oc1ccccc1)Oc1ccccc1 | inactive | 
N#Cc1c(-c2ccc(Cl)cc2)[nH]c(C(F)(F)F)c1Br |  | 0.0342 µM (active)
CC1(C)CN=C(NN=C(/C=C/c2ccc(C(F)(F)F)cc2)/C=C/c2ccc(C(F)(F)F)cc2)NC1 |  | 3.09 µM (active)
Nc1ccc([N+](=O)[O-])cc1Cl | inactive | 
CCC1(c2ccccc2)C(=O)N=C(O)NC1=O (stereo not given) | inactive | 
CCOP(=S)(OCC)SCSCC | inactive | 
C/C(=N\NC(=O)Nc1cc(F)cc(F)c1)c1ncccc1C(=O)O | inactive | 
CCOP(=S)(OCC)SCS(=O)(=O)CC | inactive | 
CC(O)C#N (stereo not given) | inactive | 
O=S1(=O)OCC2C(CO1)C1(Cl)C(Cl)=C(Cl)C2(Cl)C1(Cl)Cl (stereo not given) | inactive | 
O=C(O)CF | inactive | 
O=S(=O)(F)C(F)(F)C(F)(F)C(F)(F)C(F)(F)C(F)(F)C(F)(F)C(F)(F)C(F)(F)F | inactive | 
Nc1cc2c3c(c1)C(c1ccccc1)=N[C@@H](NC(=O)c1cccnc1)C(=O)N3CC2 |  | 40.6 µM (active)

SMILES | outcome | AC50
ClC(Cl)(Cl)c1ccccc1 | inactive | 
CCCCC(CC)COP(=O)(Oc1ccccc1)Oc1ccccc1 (stereo not given) | inactive | 
C=CC(=O)OCC(F)(F)C(F)F | inactive | 
CCCCC(CC)COC(=O)c1c(Br)c(Br)c(Br)c(Br)c1C(=O)OCC(CC)CCCC (stereo not given) | inactive | 
CCCCCCCc1ccc(O)cc1 | inactive | 
CCCCc1ccccc1 | inactive | 
c1ccc2c(c1)sc1ccccc12 | inactive | 
C=CC(=O)OCC(CC)(COC(=O)C=C)COC(=O)C=C | inactive | 
CCCCOCC1CO1 (stereo not given) | inactive | 
CCOS(=O)(=O)OCC | inactive | 
C=C(C)C(=O)OCC1CO1 (stereo not given) | inactive | 
CN(C)C(=O)Cl | inactive | 
CC(C)(C)c1ccccc1OP(=O)(Oc1ccccc1)Oc1ccccc1 |  | 14.8 µM (active)
FC(F)(F)C(F)(C(F)(F)F)C(F)(F)C(F)(F)CC1CO1 (stereo not given) | inactive | 
CC(C)(C)N(NC(=O)c1ccc(Cl)cc1)C(=O)c1ccccc1 | inactive | 
N#C/C=C/c1ccccc1 | inactive | 
NC(=O)C(F)(F)C(F)(F)F | inactive | 
CCCCN(CCCC)N=O | inactive | 
CCCCc1ccc(O)cc1 | inactive | 
O=[N+]([O-])c1ccc(Cl)c(Cl)c1 | inactive | 

From PubChem BioAssay (EPA / NIEHS)
